Assay outcomes: PubChem BioAssay, several laboratories
The list is not random: actives were taken first. Their share in the collection is about 4.3%.
BoNT-F LC inh: BoNT/F light chain protease inhibitors, primary screen, biochemical, flow cytometry, MLPCN library. Botulinum neurotoxin type F light chain protease (Clostridium botulinum). Multiplex microsphere protease cleavage assay. inhibition, % at 10 µM. 360,000 tested, 0.22% active. AID 588497, 2011; in the data active means inhibition above about 35%, passing the limit was not always enough; inconclusive means no clear call, values can overlap the other calls
PfHsp40 rescue: rescue of yeast from PfHsp40 toxicity, primary screen, S. cerevisiae, ATP luminescence | S. cerevisiae expressing PfHsp40, growth rescue | growth rescue, % at 12.5 µM | 340,000 tested, 0.68% active; in the data active means growth rescue above about 28%, passing the limit was not always enough; inconclusive means no clear call, values can overlap the other calls;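 further: yeast W303a lacking pdr1 and pdr3 grown in galactose medium; growth measured after three days at 30 °C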
BoNT A protease: BoNT/A light chain protease inhibitors, primary screen, biochemical, flow cytometry, MLPCN library; Botulinum neurotoxin type A light chain protease (Clostridium botulinum A str. ATCC 3502); multiplex microsphere protease substrate cleavage; inhibition, % at 10 µM; 360,000 tested, 0.17% active
Autofluor counter: flagged as autofluorescent in microsphere protease counterscreen; 360,000 tested, 3.1% active; fluorescence intensity (concentration not given with the values); AID 624483; compound autofluorescence counterscreen, microsphere flow cytometry; hits give high values; in the data active means fluorescence intensity above about 16000; inconclusive means no clear call, values can overlap the other calls
Anthrax LF prot: Bacillus anthracis LF protease inhibitors, primary screen, biochemical, multiplex microsphere, MLPCN library; Lethal factor (Bacillus anthracis), P15917; multiplex microsphere protease cleavage assay; inhibition, % at 10 µM; 360,000 tested, 0.12% active
MazF activator: activators of E. coli MazEF toxin-antitoxin RNase, primary screen, biochemical, fluorescence, uHTS | Endoribonuclease toxin MazF (Escherichia coli (strain K12)), P0AE70 | FAM/BHQ RNA-DNA oligo cleavage fluorescence, 5 h | activation, % at 20 µM | 350,000 tested, 0.32% active | AID 504720, 2011; in the data active means activation above about 50%
Large screens that a line does not name were inactive. Unless noted, no stated cut-off is given here; in the data, active means inhibition above about 30%; inconclusive means no clear call, values can overlap the other calls; inactive means below that.

CCOC(=O)C1=C(CSc2nccn2C)NC(=O)NC1c1ccc2c(c1)OCO2 (stereo unspecified)	none
O=c1c(CO)cc(CO)cc(CO)c1O	PfHsp40 rescue 422 (no result: BoNT-F LC inh, BoNT A protease, Autofluor counter, Anthrax LF prot)
Cc1ccc2c(c1)c1nc3ccccc3nc1n2C	MazF activator 222
Cc1ccc(NC(=O)c2ccc(-n3cccn3)c([N+](=O)[O-])c2)cc1	Autofluor counter 16419
CCCCSc1nsc(NC(C)=O)n1	Autofluor counter 22275
CCn1c2ccccc2c2cc(NC(=O)c3cccc(OC)c3OC)ccc21	none
CCOC(=O)C1=NN(c2ccccc2)C(=O)C1	PfHsp40 rescue 112.8
COc1ccc(C(O)c2ncc(-c3cccc(OCc4ccccc4)c3)[nH]2)cc1F (stereo unspecified)	none (no result: PfHsp40 rescue, MazF activator)
COc1cc(CN2C(=O)NC(=O)C3(Cc4cc(C)ccc4N(C)C3)C2=O)cc(OC)c1 (stereo unspecified)	Autofluor counter 22009
CC1CCCN(C(=O)Cn2c(-c3nonc3N)nc3ccccc32)C1 (stereo unspecified)	Autofluor counter 18146
COc1ccc(/C=C/C(=O)c2ccc(Cl)s2)cc1O	none
O=C(COC(=O)c1cccc(C(F)(F)F)c1)NC(=O)NC1CCCC1	none
COC(=O)c1ccc(NC(=O)CSc2nnc(C)n2-c2ccccc2)cc1	Autofluor counter 19301
Cn1nnnc1SCC(=O)Nc1ncc(C(F)(F)F)cc1Cl	none
CC(=O)CSc1nc(N)c(C#N)c(-c2cccs2)c1C#N	none
Cc1c(C(=O)NCc2cccnc2)oc2c1C(=O)CC(C)(C)C2	Autofluor counter 21305
CCOc1ccc(NC(=O)c2ccc(F)c(S(=O)(=O)N3CCCC3)c2)cc1	none (no result: PfHsp40 rescue)
Cc1ccccc1NS(=O)(=O)c1cc(C(=O)NCc2ccco2)ccc1C	none
O=C(Nc1ccc(F)cc1)Nc1ccc(Cl)cn1	Autofluor counter 18496
CCOCCCn1c(=S)[nH]c2cc(C(=O)NCCOC)ccc2c1=O	Autofluor counter 19971
Cc1ccccc1C(=O)Nc1ccnn1C1CCN(Cc2ccccn2)CC1	none
Cc1ccc(N2CC(C(=O)OCC(=O)C(C)(C)C)CC2=O)cc1 (stereo unspecified)	Autofluor counter 23049
COc1ccc(CNS(=O)(=O)c2ccc(OC)cc2)cc1	none
Cc1ccc(C)c(NC(=O)CSc2nnc(C)c(=O)n2N)c1	none
Cc1cc(S(=O)(=O)N2CCCC2)c(C)s1	Autofluor counter 20695
Oc1c(Cl)cc(CN2CCOCC2)c2cccnc12	PfHsp40 rescue inconclusive
COc1ccccc1-c1noc(-c2ccccc2C(=O)Nc2cccnc2)n1	Autofluor counter 22521
NC(Cc1c[nH]c2ccccc12)C(=O)Nc1ccccc1 (stereo unspecified)	none
CC1CC(=O)NN=C1c1ccc(N(C)C)c([N+](=O)[O-])c1 (stereo unspecified)	Autofluor counter 18577
CCOc1ccc(N(CC)S(=O)(=O)c2ccc3c(c2)oc(=O)n3C)cc1	Autofluor counter 17539
O=C(N/N=C/c1c(O)n(Cc2ccccc2)c(=O)[nH]c1=O)c1ccccc1O	PfHsp40 rescue 97
Cc1cccc(N(C)Cc2nnc(-c3cccc(Br)c3)o2)c1	none
FC(F)(F)c1cccc(N2CCN(Cc3ccoc3)CC2)c1	none
O=C(O)COCC(=O)N1CCc2c([nH]c3ccccc23)C1C(F)(F)F (stereo unspecified)	none
COc1cc(CN2CCN(c3ccccc3F)CC2)c([N+](=O)[O-])cc1OC	none
O=C(OCCc1cc2ccccc2c(=O)o1)c1ccccc1C(F)(F)F	none
O=C1OCC(Cn2c3ccccc3c3ccccc32)O1 (stereo unspecified)	Autofluor counter 23400
Cc1ccc(-n2nc3c(c2NC(=O)C(C)(C)C)CSC3)c(C)c1	none
O=C1c2ccccc2C(=O)c2c1ccc(O)c2O	none
COc1cc(O)c(C(CCN2CCOCC2)c2cc(OC)c(OC)c(OC)c2)c(OC)c1 (stereo unspecified)	none
OCCOC1CCCc2oc(-c3ccccc3)c(C#CC3(O)CCCCC3)c21 (stereo unspecified)	none (no result: PfHsp40 rescue, MazF activator)
CCn1nc([N+](=O)[O-])c(C(C#N)c2nc3cc(C(F)(F)F)ccc3s2)c(Cl)c1=O (stereo unspecified)	Autofluor counter 22515
CCOc1ccc2c(c1)c1nc3ccccc3nc1n2C	MazF activator 98
O=C(c1cncc(Br)c1)N1CCCc2ccccc21	none
Cn1nc(C(F)(F)F)c(/C=N/OC(=O)c2ccccc2Cl)c1SCc1ccccc1Cl	Autofluor counter 22148
COc1cccc(CN2CCNC(=O)C2CC(=O)NC2CCCCCCC2)c1 (stereo unspecified)	none
O=C(C1=C(O)C(=O)N(CCN2CCOCC2)C1c1cccc(Br)c1)c1cc2ccccc2o1 (stereo unspecified)	none
Cc1ccc2c(c1)CC1(CN2C)C(=O)NC(=O)N(c2cc(C)ccc2C)C1=O (stereo unspecified)	Autofluor counter 22449
Cc1csc(=O)n1CC(=O)OCC(=O)Nc1ccc(C(N)=O)cc1	Autofluor counter inconclusive
COc1cc(C(F)(F)F)nc(-c2ccccn2)n1	none
Cc1ccc(N2CC(C(=O)Oc3cccc(N4C(=O)CCC4=O)c3)CC2=O)cc1 (stereo unspecified)	Autofluor counter 21129
Cc1cc2c(cn1)C(CCC#N)(CCC#N)c1ccccc1-2	BoNT-F LC inh inconclusive, PfHsp40 rescue 54.4
COC(=O)c1ccc2c(=O)n(NC(=O)C(c3ccccc3)c3ccccc3)c(=S)[nH]c2c1	BoNT A protease inconclusive, Autofluor counter 16293
CC(C)Oc1ccc(C(=O)NC2(C(F)(F)F)N=C3SCCN3C2=O)cc1 (stereo unspecified)	BoNT A protease inconclusive, Autofluor counter 20653
CSc1ccc(N2CCN(CCCNC(=O)Nc3ccccc3F)CC2)cc1	Autofluor counter 24815
Cc1cc(C)c[n+](C(C)C(=O)c2ccc(Cl)cc2)c1 (stereo unspecified)	none (no result: BoNT-F LC inh, BoNT A protease, Autofluor counter, Anthrax LF prot)
Cc1ccc(NC(=O)CCN2CCOCC2)cc1C	none
FC(F)(F)c1cccc(CNC2c3ccccc3-c3ccccc32)c1	none
CN(C)/C(Cn1cncn1)=C1/N=C(c2c(F)cccc2F)OC1=O	none
CCCCN1C(=O)C(CC(=O)NCCc2ccccn2)CC(C(=O)N(C(C)C)C(C)C)=C1C (stereo unspecified)	none (no result: PfHsp40 rescue)
Cc1nnc(SCC(=O)N2c3ccccc3Sc3ccccc32)n1N	none
CCCCCCCCCCCCCCC[C@@H](O)[C@@H](N)CO	none
CN(Cc1ccccc1F)C(=O)CCNC(=O)c1ccc(C(C)(C)C)cc1	none
O=C1C=C(O)c2cccc(O)c2C1=O	none
N#C/C(=C\c1ccccn1)c1nc2ccccc2s1	MazF activator 66.7
CC1=CCC2C(=O)N(c3cccc(C(=O)Nc4ccccc4Cl)c3)C(=O)C2C1 (stereo unspecified)	none
O=C(O)c1ccc(N/N=C/c2ccc3nccnc3c2)cc1	none
